{
  "source": "PubChem BioAssay AID686978",
  "about": "(National Center for Advancing Translational Sciences (NCATS), 2013)",
  "note": "In all, about 420,000 compounds went through this assay and about 64,000 (15%) were called active. About 27% were inconclusive and are not listed. The call rests on the fitted dose curve; in most records, active means well fitted inhibition curve with a large enough effect; inconclusive means small, poorly fitted or top-dose-only effect; inactive means flat fitted curve, though single readings scatter. Not all results are given here. On the % scale 0 is the no-effect control and ±100 the full control effect; potency means the concentration at half of the fitted maximal effect.",
  "data": [
    {"experiment": "qHTS for Inhibitors of human tyrosyl-DNA phosphodiesterase 1 (TDP1): qHTS in cells in absence of CPT; further: nearly all actives have a fitted effect of over 55% in size", "settings": "DT40 Tdp1-/- hTDP1 cells, no CPT, ATP luminescence, 48 h; activity change, negative = growth inhibition: at 46.2 µM (top of the series)", "source_text": "Human tyrosyl-DNA phosphodiesterase 1 (TDP1) is a novel repair gene, and we propose to use it as a new target for anticancer drug development. TDP1 is not an essential protein, but under treatment with topoisomerase I poison (camptothecin: CPT), TDP1 works as a critical factor for cell survival. To directly identify novel TDP1 inhibitors active in a cellular environment, we have knocked-out the Tdp1 gene in chicken DT40 cells (Tdp1-/-) and generated a complemented counterpart cells that contains a stable transfection of the human TDP1 gene (Tdp1-/-;hTDP1 cells). For the primary screen, Tdp1-/-;hTDP1 cells will be exposed to small molecules in the presence or absence of CPT, and their growth kinetics will be evaluated after 48 hours by measuring ATP activity. […] The hit compounds will then be evaluated in the presence or absence of CPT using Tdp1-/- cells. […] In tertiary assays, biochemical gel-based assays will be used to assess whether the hit compounds specifically target TDP1.\nTo this end, we have screened this cell line against the MLSMR in two primary screens. In one screen we add CPT and in the other we screen in the absence of CPT; this AID represents the screen where CPT was absent.\nNIH Chemical Genomics Center [NCGC]\nNIH Molecular Libraries Probe Centers Network [MLPCN]\nAssay Submitter (PI): Yves Pommier, NCI\nDT40-hTDP1 cells without 20 nM Camptothecin (add 20 microL of DMSO in 1 L of cell culture medium) were dispensed at 400 cells/5microL/well in tissue culture treated 1536-well white wall/solid bottom assay plates (Greiner Bio-One North America, NC, U.S.A.) using a Multidrop Combi 8 channel dispenser (Thermo Fisher, Waltham, MA, USA). 23 nL compounds and controls were transferred using the pin tool (Kalypsys, San Diego, CA, USA) to the assay plates. The assay plates were then incubated at 37 masculineC for a minimum 48 hr. Three microL of Cell Titer Glo solution was added to the plates and incubated at RT in dark for 30 min. Luminescence was read using ViewLux (Perkin Elmer) with 1 sec exposure slow speed, high gain and 2x binning.", "values": [
      {"smiles": "CCOC(=O)Cc1csc(NC(=O)COc2ccc3c(C)cc(=O)oc3c2)n1", "activity change, negative = growth inhibition": "-22.8% (inactive)"},
      {"smiles": "CC(C)NC(=S)N1CCN(S(C)(=O)=O)CC1", "activity change, negative = growth inhibition": "1.33% (inactive)"},
      {"smiles": "Cc1cc(-n2cnc(-c3cn(C)nc3C)n2)no1", "activity change, negative = growth inhibition": "-0.924% (inactive)"},
      {"smiles": "COc1cc(NC(=O)CCn2nc(C)cc2C)cc(OC)c1OC", "Potency": "inactive"},
      {"smiles": "O=C(O)CCSc1nnc(-c2ccccc2)n1-c1ccccc1", "activity change, negative = growth inhibition": "-12.5% (inactive)"},
      {"smiles": "CCn1c(SCC(=O)N(C)C2CCS(=O)(=O)C2)nnc1-c1cccs1", "note": "(stereo not drawn)", "activity change, negative = growth inhibition": "9.93% (inactive)"},
      {"smiles": "CC1CCC(NC(=O)CN(C)S(=O)(=O)c2ccc3c(c2)c(=O)n(C)c(=O)n3C)CC1", "note": "(stereo not drawn)", "activity change, negative = growth inhibition": "1.05% (inactive)"},
      {"smiles": "CCOc1ccc(CCNC(=O)COC(=O)CCS(=O)(=O)c2ccc(C)cc2)cc1OCC", "activity change, negative = growth inhibition": "-8.89% (inactive)"},
      {"smiles": "Cc1ccc(CC(=O)N(C)CC(=O)N(CC(C)C)c2c(N)n(CC(C)C)c(=O)[nH]c2=O)cc1C", "activity change, negative = growth inhibition": "-14.8% (inactive)"},
      {"smiles": "COC(C(=O)Nc1ccc(S(=O)(=O)Nc2ccc(C)c(C)c2)cc1)c1ccccc1", "note": "(stereo not drawn)", "Potency": "14.6 µM (active)"},
      {"smiles": "Cc1ccc(Cl)cc1NC(=O)c1ccccn1", "activity change, negative = growth inhibition": "-1.57% (inactive)"},
      {"smiles": "O=C(Nc1cccc(C(F)(F)F)c1)c1cnccn1", "activity change, negative = growth inhibition": "9.25% (inactive)"},
      {"smiles": "C=CCOC(=O)C1=C[C@@H](c2ccccc2)C[C@@H](OCc2ccc(CO)cc2)O1", "activity change, negative = growth inhibition": "-21.2% (inactive)"},
      {"smiles": "CCOC(=O)c1c(C)[nH]c(C)c1C(=O)CSc1nc(N)cc(N)n1", "activity change, negative = growth inhibition": "-4.75% (inactive)"},
      {"smiles": "Cc1cc(=O)n2nc(N3CCCC3C(=O)NCCCN3CC(C)CC(C)C3)sc2n1", "note": "(stereo not drawn)", "activity change, negative = growth inhibition": "-6.94% (inactive)"},
      {"smiles": "CC(=O)C1=C(C)NC(=O)NC1c1ccc2c(c1)OCO2", "note": "(stereo not drawn)", "activity change, negative = growth inhibition": "13.2% (inactive)"},
      {"smiles": "COc1ccc2oc(=O)c(C(=O)NCc3ccccn3)cc2c1", "activity change, negative = growth inhibition": "-20.1% (inactive)"},
      {"smiles": "Fc1ccccc1CNC(=S)Nc1ccc(Cl)cc1", "Potency": "20.6 µM (active)"},
      {"smiles": "Cc1nn(-c2ccccc2)c2[nH]c(C(F)(F)F)cc(=O)c12", "activity change, negative = growth inhibition": "-13.2% (inactive)"},
      {"smiles": "COC(=O)c1ccc(OCC(O)CN(CCO)CC(O)Cn2ccc3ccccc32)cc1", "note": "(stereo not drawn)", "activity change, negative = growth inhibition": "-27.5% (inactive)"},
      {"smiles": "Cc1cccc(C=CC(=O)c2ccc(Cl)cc2)c1", "Potency": "13 µM (active)"},
      {"smiles": "COc1ccc(NC(=O)CN(C)C(=O)c2ccc(NC3CC3)c([N+](=O)[O-])c2)cc1", "activity change, negative = growth inhibition": "-4.51% (inactive)"},
      {"smiles": "CC(=O)Oc1ccccc1C1=NN(C(C)=O)C(c2ccccc2)C1", "note": "(stereo not drawn)", "activity change, negative = growth inhibition": "-27.3% (inactive)"},
      {"smiles": "CCc1nnc(NC(=O)CSc2nnnn2-c2cccc(C(C)=O)c2)s1", "activity change, negative = growth inhibition": "-26% (inactive)"},
      {"smiles": "CCCCC/C=C/C1=CC(=O)C[C@H](c2ccc(Cl)cc2)C1", "activity change, negative = growth inhibition": "-26.2% (inactive)"},
      {"smiles": "COc1ccc(OCC(=O)Nc2nnc(-c3ccco3)s2)cc1", "activity change, negative = growth inhibition": "-20.5% (inactive)"},
      {"smiles": "CC(Oc1ccccc1)C(=O)Nc1oc(-c2ccco2)c(-c2ccco2)c1C#N", "note": "(stereo not drawn)", "activity change, negative = growth inhibition": "-2.75% (inactive)"},
      {"smiles": "CC(=O)Oc1cc2c(C(=O)NCCN3CCOCC3)c(C)oc2c2ccccc12", "Potency": "16.4 µM (active)"},
      {"smiles": "O=C(CN1C(=O)/C(=C\\c2ccccc2F)SC1=S)Nc1nc2ccccc2s1", "activity change, negative = growth inhibition": "-16.7% (inactive)"},
      {"smiles": "COC(=O)Cc1[nH]n(-c2nc3ccccc3s2)c(=O)c1C(C)=Nc1ccc(OC)cc1", "Potency": "3.26 µM (active)"},
      {"smiles": "CCOC(=O)c1c(C)[nH]c(C)c1S(=O)(=O)N(C)CC(=O)Nc1ccccc1C", "activity change, negative = growth inhibition": "-10.7% (inactive)"},
      {"smiles": "C=Cc1ccc(C(=O)N2CCCC(CCC(=O)N3CCN(c4ccccn4)CC3)C2)cc1", "note": "(stereo not drawn)", "activity change, negative = growth inhibition": "-9.1% (inactive)"},
      {"smiles": "CC(C)(C)C(=O)Cn1c(NCCO)nc2ccccc21", "activity change, negative = growth inhibition": "-3.49% (inactive)"},
      {"smiles": "CCOc1ccc(CN(C)C(=O)c2ccc(=O)[nH]c2)cc1", "activity change, negative = growth inhibition": "-19.3% (inactive)"},
      {"smiles": "COc1ccc(C)cc1S(=O)(=O)Nc1cccc(Cl)c1Cl", "activity change, negative = growth inhibition": "-19.3% (inactive)"},
      {"smiles": "OCC1(CO)CC2(C1)CC(CO)(CO)C2", "activity change, negative = growth inhibition": "1.95% (inactive)"},
      {"smiles": "CCN(CC)C(=O)CSc1nnc(-c2cccc(OC)c2)o1", "activity change, negative = growth inhibition": "-15.7% (inactive)"},
      {"smiles": "COc1cc(NC(=O)COC(=O)c2ccc([N+](=O)[O-])s2)cc(OC)c1OC", "activity change, negative = growth inhibition": "11.9% (inactive)"},
      {"smiles": "Cc1onc(-c2c(F)cccc2Cl)c1C(=O)N(C)CC(=O)Nc1cccc(F)c1", "activity change, negative = growth inhibition": "-0.215% (inactive)"},
      {"smiles": "c1ccc(-c2cn3cccnc3n2)cc1", "activity change, negative = growth inhibition": "-1.58% (inactive)"},
      {"smiles": "CCOc1ccc(CC(=O)NC2CCN(Cc3ccccc3)CC2)cc1", "Potency": "inactive"},
      {"smiles": "Cc1ccc(S(=O)(=O)N(C)c2ccc(OCC(=O)NC3=NCCS3)cc2)cc1", "activity change, negative = growth inhibition": "1.46% (inactive)"},
      {"smiles": "CCOC(=O)c1c(C)[nH]c(C(=O)OCC(=O)c2ccc(OC)cc2OC)c1C", "activity change, negative = growth inhibition": "-18.7% (inactive)"},
      {"smiles": "CCN1C(=NCC(C)C)N[C@@H](CCc2ccccc2)[C@H](C(=O)NCC(C)C)[C@H]1C", "Potency": "13 µM (active)"},
      {"smiles": "COc1cccc(N2CCN(C3CC(=O)N(c4ccc(Cl)cc4)C3=O)CC2)c1", "note": "(stereo not drawn)", "activity change, negative = growth inhibition": "-9.93% (inactive)"},
      {"smiles": "O=C(CN1CCN(C(=O)c2cccc(F)c2)CC1)Nc1ccccc1F", "activity change, negative = growth inhibition": "14.6% (inactive)"},
      {"smiles": "O=C(COc1coc(CN2CCN(c3ccccc3)CC2)cc1=O)N1CCc2ccccc21", "activity change, negative = growth inhibition": "-17.8% (inactive)"},
      {"smiles": "Cc1ccc(-n2ncc3c(=O)n(Cc4cccc(C(F)(F)F)c4)cnc32)cc1C", "activity change, negative = growth inhibition": "-16.6% (inactive)"},
      {"smiles": "CC(=O)Nc1nc2ccccc2n1Cc1ccc(C)cc1", "Potency": "13 µM (active)"},
      {"smiles": "O=S(=O)(NC1CC2CCC1C2)c1ccc(Cl)cc1", "note": "(stereo not drawn)", "activity change, negative = growth inhibition": "-3.07% (inactive)"},
      {"smiles": "C=CCn1c2ccccc2c2nnc(SC(CC)C(=O)Nc3nc(C)c(C(=O)OCC)s3)nc21", "note": "(stereo not drawn)", "Potency": "8.2 µM (active)"},
      {"smiles": "COc1ccc(-c2nn(-c3ccccc3)cc2/C=C\\C(=O)N2CCOCC2)cc1[N+](=O)[O-]", "activity change, negative = growth inhibition": "2.01% (inactive)"},
      {"smiles": "O=C(Nc1cccc(F)c1)c1coc(=O)c(Br)c1", "Potency": "2.31 µM (active)"},
      {"smiles": "CCOC(=O)C1(CC2CCCCO2)CCN(Cc2nc(-c3cccs3)oc2C)CC1", "note": "(stereo not drawn)", "Potency": "16.4 µM (active)"},
      {"smiles": "COc1cccc(OCc2cc(C(=O)N3CCN(C(=O)c4ccco4)CC3)no2)c1", "activity change, negative = growth inhibition": "-24.7% (inactive)"},
      {"smiles": "Cc1c(C#N)c2ncn(CC#N)c(=O)c2n1-c1ccccc1", "activity change, negative = growth inhibition": "-2.44% (inactive)"},
      {"smiles": "Cc1nnc(SCc2cc(=O)c3cc(F)ccc3[nH]2)n1C", "activity change, negative = growth inhibition": "12% (inactive)"},
      {"smiles": "Cc1ccccc1N1CCN(C(=O)c2cccnc2)CC1", "activity change, negative = growth inhibition": "-19.2% (inactive)"},
      {"smiles": "O=C(CN1CCN(C(=O)c2ccco2)CC1)Nc1ccc(Cl)c(C(F)(F)F)c1", "Potency": "16.4 µM (active)"},
      {"smiles": "O=C(COc1cc(Cl)c(Cl)cc1Cl)NCCc1ccccn1", "activity change, negative = growth inhibition": "-8.55% (inactive)"},
      {"smiles": "CCC(=O)c1ccc(OC(=O)/C=C/c2cc(OC)c(OC)c(OC)c2)cc1", "activity change, negative = growth inhibition": "1.7% (inactive)"},
      {"smiles": "COc1ccc(OC(C)C(=O)Nc2cccnc2)cc1", "note": "(stereo not drawn)", "activity change, negative = growth inhibition": "4.05% (inactive)"},
      {"smiles": "Cc1ccc(C(=O)NCCc2nnc(SCC(=O)Nc3cccc(C(=O)O)c3)n2C)cc1", "activity change, negative = growth inhibition": "14.4% (inactive)"},
      {"smiles": "CC1=NCCN1S(=O)(=O)c1ccc(Br)c(C)c1", "activity change, negative = growth inhibition": "-20.7% (inactive)"},
      {"smiles": "CN1CCN(C(=O)C2=C[C@H](c3ccc4c(c3)OCO4)C[C@H](OCc3ccc(CO)cc3)O2)CC1", "activity change, negative = growth inhibition": "-15.1% (inactive)"},
      {"smiles": "O=C(Nc1cc(S(=O)(=O)N2CCOCC2)ccc1Cl)c1cc(=O)c2ccccc2o1", "Potency": "20.6 µM (active)"},
      {"smiles": "CCOC(=O)N1CCN(Cc2nnc(-c3ccccc3Cl)o2)CC1", "activity change, negative = growth inhibition": "22.9% (inactive)"},
      {"smiles": "CCOc1ccccc1NC(=O)CCc1nnc2ccc(NCc3ccco3)nn12", "activity change, negative = growth inhibition": "-19.2% (inactive)"}
    ]}
  ]
}
